Screening results as filed in PubChem BioAssay.
VACV mCherry inh – qHTS for Stage-Specific Inhibitors of Vaccinia Orthopoxvirus: mCherry Reporter Primary qHTS; hit rate 0.63% among 310,000; Potency, µM (highest dose often 36.5 µM), usual class: inhibitors; Vaccinia virus mCherry reporter infection, fluorescence; calls by dose curve; tested in A549 cells; further: nearly all actives have a fitted effect of over 35% in size
Vaccinia Venus – qHTS for Stage-Specific Inhibitors of Vaccinia Orthopoxvirus: Venus Reporter Primary qHTS | Vaccinia virus Venus reporter expression, fluorescence | Potency, µM (titrated, usually from 36.5 µM), usual class: inhibitors | hit rate 0.46% among 330,000 | AID 720580, 2013; calls by dose curve; tested in A549 cells; further: nearly all actives have a fitted effect of over 30% in size
LASV entry inh – qHTS for Inhibitors of binding or entry into cells for Lassa Virus; Lassa virus pseudotype entry inhibition, cell reporter; Potency, µM (top dose mostly 37.9 µM), usual class: inhibitors; hit rate 1.2% among 300,000; calls by dose curve; tested in HEK293 cells; further: nearly all actives have a fitted effect of over 50% in size
HCV inh – qHTS Assay for Inhibitors of Hepatitis C Virus (HCV). hit rate 3.4% among 340,000. Potency, µM (top dose mostly 41.8 µM), hits mostly inhibitors. AID 651820, 2012. Huh7.5.1 HCVcc-Cre infection, luciferase reporter, 44 h; active means well fitted inhibition curve with a large enough effect; inconclusive means small, poorly fitted or top-dose-only effect, or another doubt; inactive means no such curve, though single readings can be large or run the other way
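Cells (1,000/well) were plated 4 h before compound, then infected with HCVcc-Cre virus (~0.5 moi). After 44 h further culture, infection was read as luciferase luminescence following a 15 min substrate incubation at room temperature.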
Marburg entry inh – qHTS for inhibitors of binding or entry into cells for Marburg Virus | Marburg virus pseudotyped entry inhibition, cell reporter | Potency, µM (doses to about 37.8 µM), actives largely listed as inhibitors | hit rate 1.8% among 300,000 | AID 540276, 2011; calls by dose curve; tested in HEK293 cells
Hits are given with their value; i = inactive; ? = inconclusive; nt = no result shown; [ ] = remark or other dose. A selection: hits, their analogues and other compounds. The true share with any hit is near 4.6%.

SMILES	VACV mCherry inh	Vaccinia Venus	LASV entry inh	HCV inh	Marburg entry inh
O=C(NC1CCCc2ccccc21)c1n[nH]c(=O)c2ccccc12 (configuration not stated)	i	i	i	22µM	i
O=C(c1cc(COc2ccc(-n3cncn3)cc2)on1)N1CCCC1	nt	nt	nt	i	nt
COc1ccc(OC)c2c1sc(=NC(=O)C(C)(C)C)n2C	?	?	nt	10µM	nt
O=C1[C@H](Cc2ccccc2)NC/C=C\C[C@@H](c2ccc(Cl)cc2)N1Cc1ccccc1	i	i	nt	nt	nt
C=C(C(=O)c1ccccc1)C(CC(=O)c1ccccc1)c1ccccc1 (configuration not stated)	13µM	?	10µM	13µM	?
Oc1ccccc1Nc1nc(NCC2CCCO2)c2ccccc2n1 (configuration not stated)	nt	nt	?	?	15µM
COC(=O)CC=C1c2ccccc2C[C@H](OC)[C@@H]1C	nt	nt	nt	nt	i
Cc1ccc(CN2CCC(CNC(=O)c3ccc(NC(=O)C4=CSCCO4)cc3)CC2)cc1	nt	nt	nt	13µM	nt
COc1ccccc1C1CN(Cc2cnn(C)c2C)Cc2ccccc2O1 (configuration not stated)	i	i	nt	nt	nt
CCOC(=O)c1cnn(-c2ccc(Cl)cc2)c1C1CCN(C(=O)OC(C)(C)C)CC1	?	i	3.3µM	13µM	?
Cc1ccc(C)c(Cn2cnc3c(cnn3C(C)(C)C)c2=O)c1	nt	i	6.3µM	?	?
OCCCNc1c2ccccc2nc2ccccc12	11.2µM	10µM	?	11.2µM	7.08µM
COC(=O)c1ccccc1-c1ccc(/C=N/NC(=O)c2cc3ccccc3o2)o1	i	i	i	i	i
Cc1ccc(/C=C/C(=O)NC2=NCCS2)cc1	i	i	1.6µM	i	3.2µM
CCOC(=O)c1ccccc1NC(=O)COC(=O)c1cc([N+](=O)[O-])ccc1N1CCOCC1	i	i	?	2.2µM	?
Cc1ccc2[nH]cc(C(O)c3c[nH]c4ccc(C)cc34)c2c1	i	i	nt	nt	nt
COc1cc(C#Cc2c(-c3cncn3C)n(C)c3ccc(-c4cc(OC)c(OC)c(OC)c4)cc23)cc(OC)c1	?	11µM	nt	11µM	nt
O=C(Nc1ccc2c(c1)OCCO2)c1ccc(Br)s1	i	i	5.6µM	?	7.9µM
O=C(C[N+]1(CCc2ccccc2)CCOCC1)c1cccc([N+](=O)[O-])c1	i	i	nt	nt	nt
CN(C)CCCN(C(=O)CCS(=O)(=O)c1ccccc1)c1nc2cc3c(cc2s1)OCO3	?	10µM	?	?	?
OC(CCN1CCC2CCC(C2)C1)c1ccc(Br)cc1 (configuration not stated)	i	i	?	32µM	i
Cc1cc(S(=O)(=O)C(CNC(=O)COc2ccc(Cl)cc2)c2cccs2)ccc1F (configuration not stated)	i	i	?	nt	nt
CC(=O)c1cc(C(=O)Nc2ccc3ccccc3c2)c(C)o1	?	i	i	i	i
Cc1cc(Cl)c(OCCOCCN2CCCCC2)c(Br)c1	i	i	i	i	?
Cc1ccc([S+](=O)([O-])N[C@@H]2COC(=O)CC=C[C@H](C)COC(=O)N[C@@H](C)C(=O)CC=C[C@H]2C)cc1	nt	nt	nt	nt	i
SMILES	VACV mCherry inh	Vaccinia Venus	LASV entry inh	HCV inh	Marburg entry inh
Cc1ccc(NC(=O)[C@@H](NC(=O)c2cccc(S(=O)(=O)N3CCOCC3)c2)C(C)C)cc1C	i	i	i	10µM	?
CN(C)c1ccc(C=C2SC(=S)NC2=O)cc1	i	i	i	i	?
CCOc1ncccc1C(=O)OC(C)C(=O)Nc1ccc(Cl)cn1 (configuration not stated)	nt	nt	nt	i	nt
Cc1cc(NC(=O)CSc2nc3c(sc4ccccc43)c(=O)n2CCCN2CCOCC2)n[nH]1	nt	nt	?	5.62µM	i
Cc1ccc(S(=O)(=O)c2cn(CC(=O)Nc3ccccc3)c3cc4c(cc3c2=O)OCO4)cc1	i	i	i	nt	i
CCOC(=O)N1CCC(NC(=O)c2cnn(-c3cccc(F)c3)c2-n2cccc2)CC1	i	i	i	nt	nt
O=c1oc2cc(OCc3c(F)cccc3Cl)ccc2cc1-c1ccccn1	i[1.46 µM]	i	?	i	i
CCc1nnc(NC(=O)CN2CCC(O)(c3ccccc3OC)CC2)s1	i	i	i	i	i
Cc1nc2nc(CNC(=O)OC(C)(C)C)nn2c(C)c1CCC(=O)NCc1ccccc1Cl	i	i	i	nt	?
Nc1nc(-c2ccccn2)nc(N)c1Cc1c(F)cccc1Cl	?	i	?	5µM	?
CCC(=O)N1CCc2cc(S(=O)(=O)NCCC(=O)N3CCN(c4cccc(C)c4)C(C)C3)ccc21 (configuration not stated)	nt	nt	nt	14.1µM	nt
CC(C)(C)N(Cc1ccc2c(c1)OCO2)C(=O)/C=C\S(=O)c1ccccc1 (configuration not stated)	8.9µM	14µM	?	11µM	?
COc1ccc(-c2nc(Cc3ccc(Cl)cc3)no2)cc1OC	nt	i	3.98µM	?	i
CCC1CN(CC(=O)NCc2cc(C)n(C)n2)Cc2cc(OC)ccc2O1 (configuration not stated)	i	i	nt	nt	nt
COc1ccc(S(=O)(=O)/N=C2\C=C(Nc3ccc(O)cc3)C(=O)c3ccccc32)cc1	5.01µM	3.55µM	?	5.62µM	?
Cc1cc(NC(=O)COn2nnc3ccc(S(C)(=O)=O)cc32)ccc1Br	nt	nt	nt	10µM	nt
COc1ccc(CNC(=O)c2cc(-c3cccc(Cl)c3)on2)cc1	i	i	i	nt	i
CCN(CC)CCNC(=O)c1ccc(NC(=O)c2ccccc2-c2ccc(C(F)(F)F)cc2)cc1	i	i	?	?	2.8µM
Cc1ccn2c(=O)cc(COc3ccc(NC(=O)COc4ccc(Cl)cc4)cc3)nc2c1	i	i	i	nt	nt
COc1ccc2cc(C(=O)C3CCCN(Cc4cccc(C)n4)C3)ccc2c1 (configuration not stated)	?	?	?	?	22µM
COc1ccc(-c2c(C)[nH]n3c(=O)c(Cc4ccccc4)c(C)nc23)cc1OC	i	i	?	?	7.9µM
CC(=O)c1[nH]c(C)c(C(=O)NCc2ccc(Cl)cc2)c1C	i	i	i	nt	nt
CCN(CC)S(=O)(=O)c1ccc(C(=O)NCCSc2c[nH]c3ccccc23)cc1	i	i	26µM	?	i
O=C(C(NS(=O)(=O)c1cccs1)c1ccccc1)N1CCN(c2ccccc2F)CC1 (configuration not stated)	i	i	7.3µM	?	?
CC1=C(C(=O)Nc2cccnc2)C(c2cccc(F)c2)n2nc(SCc3ccccc3)nc2N1 (configuration not stated)	i	i	i	nt	i
SMILES	VACV mCherry inh	Vaccinia Venus	LASV entry inh	HCV inh	Marburg entry inh
CCCCCC(=O)N1C[C@@H](O)[C@H](n2cc(-c3ccc(F)cc3)nn2)C[C@H]1c1ccccc1	nt	nt	i	nt	nt
Cn1nc(CC(=O)NC2CCCCCC2)c2ccccc2c1=O	i	i	nt	3.2µM	nt
COCCNC(=O)C(c1cccs1)N(C(=O)Cn1nnc2ccccc21)c1ccccc1 (configuration not stated)	i	i	i	i	i
COc1ccc2nc(NC(=O)c3cccc(-c4cc5ccccc5oc4=O)c3)sc2c1	?	13µM	?	11µM	?
Brc1ccc(NC2=Nc3ccccc3CC2)cc1	nt	nt	i	i	i
COC(=O)C(NC(=O)c1ccccc1C)(Nc1ncc(S(=O)(=O)c2ccc([N+](=O)[O-])cc2)s1)C(F)(F)F (configuration not stated)	nt	nt	?	i	?
C=CCc1c(C)nc(-c2ccccc2)nc1Nc1ccccc1O	i	i	i	?	?
COc1ccc(N2C(=O)[C@@H]3[C@@H](C2=O)[C@@H]2C=C[C@H]3C23CC3)c(OC)c1	nt	nt	nt	nt	i
Cc1ccc(-n2c3nc(=O)[nH]c(=O)c-3cc3c(C)nn(-c4ccccc4)c32)cc1Cl	i	i	?	nt	i
COc1ccc(Cl)cc1C(=O)NCCS(=O)(=O)N1CCN(c2ccccc2OC)CC1	?	i	i	nt	nt
